Values without a mark were called inactive. How the calls were made is not given here.
System: Aerobactin synthetase IucA (Klebsiella pneumoniae, hypervirulent)
Test: IucA enzyme inhibition, biochemical, LOPAC library, absorbance readout (AID 1346212);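 further: 100% = no compound wells and 0% = no enzyme wells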
Details: IucA enzyme assay, absorbance (OD) readout; hits give low values;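 tested at 8 µM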

Question: For `O=C(CCNNC(=O)c1ccncc1)NCc1ccccc1`, which remaining activity is on record?
Answer: 115%

Question: With `COc1cc(OC)c(/C=C2/C(=O)Nc3ccccc32)c(OC)c1` as the compound, how does the remaining activity read?
Answer: 99.3%

Question: With `O=C(O)CN(CCN(CC(=O)O)CC(=O)O)CCN(CC(=O)O)CC(=O)O` as the compound, how does the remaining activity read?
Answer: 90.9%

Question: Which remaining activity does the source give for `C[C@]1(C2CCCC2)Cc2cc(OCC(=O)O)c(Cl)c(Cl)c2C1=O` here?
Answer: 113%

Question: For `Nc1c(S(=O)(=O)O)cc(Nc2ccc(Nc3nc(Cl)nc(Nc4cccc(S(=O)(=O)O)c4)n3)c(S(=O)(=O)O)c2)c2c1C(=O)c1ccccc1C2=O`, which remaining activity is on record?
Answer: 100%

Question: With `O=Nc1c(-c2c(O)[nH]c3cc(Br)ccc23)[nH]c2ccccc12` as the compound, how does the remaining activity read?
Answer: 113%

Question: How did the remaining activity turn out when `C[C@]12CC[C@@H]3c4ccc(O)cc4CC[C@H]3[C@@H]1CC[C@@H]2O` was run?
Answer: 99.8%

Question: With `Brc1c(NC2=NCCN2)ccc2nccnc12` as the compound, how does the remaining activity read?
Answer: 105%

Question: For `[Li+]`, which remaining activity is on record?
Answer: 102%

Question: For `C[C@H](Cc1ccccc1)Nc1ncnc2c1ncn2[C@@H]1O[C@H](CO)[C@H](O)C1O` (stereo partly drawn), which remaining activity is on record?
Answer: 118%

Question: `N[C@@H](CS(=O)O)C(=O)O` was tested. Which remaining activity did it give?
Answer: 115%

Question: With `O=c1onc2n1-c1cc(Br)ccc1OC2` as the compound, how does the remaining activity read?
Answer: 105%

Question: How did the remaining activity turn out when `Oc1cc2c(cc1O)CN(C(=S)NCCc1ccc(Cl)cc1)CCC2` was run?
Answer: 97.8%

Question: `Cc1cccc(C(=O)NCN2CCN(c3ccccc3C#N)CC2)c1` was tested. Which remaining activity did it give?
Answer: 123%

Question: Which remaining activity does the source give for `CC(C)Cn1cnc2c(N)nc3ccccc3c21` here?
Answer: 102%

Question: With `Nc1ncnc2c1nc(Br)n2C1OC2COP(=O)(O)O[C@@H]2C1O` (stereo partly drawn) as the compound, how does the remaining activity read?
Answer: 113%

Question: Which remaining activity does the source give for `Cc1[nH]c(=O)c(C#N)cc1-c1ccncc1` here?
Answer: 123%

Question: Which remaining activity does the source give for `CC(=O)NCCc1ccc(O)c(O)c1` here?
Answer: 116%

Question: How did the remaining activity turn out when `O=C(O)C1=CCCN(CCON=C(c2ccccc2)c2ccccc2)C1` was run?
Answer: 104%

Question: Which remaining activity does the source give for `COc1ccc2c(c1)c(CC(=O)O)c(C)n2Cc1ccc(F)cc1` here?
Answer: 101%

Question: With `N[C@@H](Cc1c[nH]c2ccc(O)cc12)C(=O)O` as the compound, how does the remaining activity read?
Answer: 99.1%

Question: For `Nc1ccc(-c2ccc3ccccc3n2)cc1`, which remaining activity is on record?
Answer: 107%

Question: With `CNCC[C@H](Oc1ccc(C(F)(F)F)cc1)c1ccccc1` as the compound, how does the remaining activity read?
Answer: 93.6%

Source: PubChem BioAssay
